Reference: PubChem BioAssay (Tox21)
Results filed as inconclusive are left out. A call without a number means that no potency is given here. The source made the active and inactive calls. Calls come from the whole dose curve; as a rule, active = well fitted activation curve with a large enough effect in the signal ratio in the repeat runs (not every such curve was filed as active); inconclusive = weak or mixed curves; inactive = flat fitted curve, though single readings scatter; the % refers to the signal ratio.

assay: p53 small molecule agonists, cell-based qHTS assay (AID 1963582); conditions: HCT-116 p53RE-bla reporter, beta-lactamase FRET ratio, 16 h; series mostly up to 66 µM
Text: National Center for Advancing Translational Sciences [NCATS]
Division of Preclinical Innovation [DPI]
U.S. Environmental Protection Agency [EPA]
National Institutes of Environmental Health Sciences [NIEHS]
National Toxicology Program [NTP]
U.S. Food and Drug Administration [FDA]
p53, a tumor suppressor protein, is activated following cellular insult, including DNA damage and other cellular stresses. The activation of p53 regulates cell fate by inducing DNA repair, cell cycle arrest, apoptosis, or cellular senescence. The activation of p53, therefore, is a good indicator of DNA damage and other cellular stresses. […] The activation of the reporter gene under culture conditions can be detected by fluorescence intensity. This cell line was used to screen the Tox21 10K compound library in a 1536-well plate format and to identify agonists that activate the p53 signaling pathway.
Tox21 Assay Protocol Summary:
The p53RE-bla cells were dispensed at 4,000 cells/5 ul/well in 1536-well black wall/clear bottom plates using a Multidrop dispenser. After the assay plates were incubated at a 37 C/5% CO2 incubator for 5 hours, 23 nL of compounds dissolved in DMSO, positive controls or DMSO only was transferred to the assay plate by a pin tool. The plates were incubated at 37 C for 16 hours. After 1 uL of LiveBLAzerTM B/G FRET substrate was added using a Flying Reagent Dispenser, the plates were incubated at room temperature for 2 hours, and fluorescence intensity was measured by an Envision plate reader.

Structure (SMILES)	Potency	activation
CN1CCOCC1	inactive	
C=C1CC/C=C(\C)CC[C@@H]2[C@@H]1CC2(C)C	inactive	
c1ccc2c(c1)Oc1ccccc1S2	inactive	
CCCCCCCCCCCCCCCCI		-4.93% [at 13.5 µM] (inactive)
OC[C@H]1O[C@H](O[C@H]2O[C@H](CO)[C@@H](O)[C@H](O)[C@H]2O)[C@H](O)[C@@H](O)[C@@H]1O	inactive	
CCOC(=O)NCCC[Si](OCC)(OCC)OCC	inactive	
CCCCCCCCOC(=O)CCCCCCCCC(=O)OCCCCCCCC	inactive	
CC(C)(C)c1n[nH]c(=O)n(N)c1=O	inactive	
CCOC(C)(C)C	inactive	
CCCCCCCCCCCCCCCC	inactive	
C1CCC2OC2C1 (stereo not given)	inactive	
Cc1cc(C)cc(O)c1	inactive	
O=C(O)c1ccc(OCCN2CCCCC2)cc1	inactive	
Cc1nc(C)c(C)nc1C	inactive	
COC(CC(C)CCCC(C)(C)O)OC (stereo not given)	inactive	
CC(C)C(=O)c1ccccc1	inactive	
NC(=O)N[C@@H](CCC(=O)O)C(=O)O	inactive	
OCCN1CCN(CCCN2c3ccccc3C=Cc3ccccc32)CC1	inactive	
COC(=O)c1ccc([N+](=O)[O-])cc1	inactive	
O=P(OC(CCl)CCl)(OC(CCl)CCl)OC(CCl)CCl	inactive	

Structure (SMILES)	Potency	activation
CC1=C(O)C(=O)OC1C (stereo not given)	inactive	
C=CC(C)(O)CC/C=C(\C)CC (stereo not given)	inactive	
CC(O)Cn1cnc2c1c(=O)n(C)c(=O)n2C (stereo not given)	inactive	
C/C=C/CO	inactive	
NCc1cccc(CN)c1	inactive	
C=CC(=O)NCOCC(C)C	inactive	
O=C1NCCN1CCO	inactive	
OCc1ccccc1O	inactive	
Cc1oncc1C(=O)Nc1ccc(C(F)(F)F)cc1	inactive	
C[C@H]1C[C@H](O)c2ccsc2S1(=O)=O	inactive	
c1c[nH]cn1	inactive	
NC/C=C/C(=O)O	inactive	
[Cl][Nd]([Cl])[Cl]	inactive	
CCCCCC(=O)CC	inactive	
CCCCCCCCCCCCCC	inactive	
COC(=O)c1sccc1S(N)(=O)=O	inactive	
CC1(C)C(C=C(Cl)Cl)C1C(=O)OCc1cccc(Oc2ccccc2)c1 (stereo not given)	inactive	
CCCCSCCCC	inactive	
CC(C)(C)c1ccc(CCC=O)cc1	inactive	
N[C@@H](CCC(=O)Nc1ccc([N+](=O)[O-])cc1)C(=O)O	inactive	
